{"source": "PubChem BioAssay", "key": {"[1]": {"test": "A549 cell viability effects, profiling panel, calcein-AM fluorescence, 48 h, basal (AID 1162); further: test concentration not given here", "settings": "higher = more signal"}, "[2]": {"test": "adipocyte viability effects, profiling panel, cell-based, 3T3-L1 adipocytes, calcein-AM fluorescence, 48 h, basal (AID 1163); further: test concentration not given here", "settings": "3T3-L1 adipocytes viability, higher = more signal"}, "[3]": {"test": "HepG2 cell viability effects, profiling panel, calcein-AM fluorescence, 48 h, basal (AID 1164); further: test concentration not given here", "settings": "higher = more signal"}, "[4]": {"test": "MM1S cell viability effects, profiling panel, calcein-AM fluorescence, 48 h, basal (AID 1165);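 further: viability of MM1S multiple myeloma cells under basal unstimulated conditions; test concentration not given here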", "settings": "higher = more signal"}, "[5]": {"test": "basal RPMI8226 viability, no added stimulus, profiling panel, cell-based, calcein-AM fluorescence, 48 h, PK04 Diversity Set (AID 1166);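 further: cells grown under basal conditions without added stimulus; test concentration not given here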", "settings": "RPMI8226 myeloma viability, higher = more signal"}, "[6]": {"test": "basal HepG2 mitochondrial membrane potential changes, profiling panel, cell-based, JC-1 fluorescence, 24 h, 100 nL compound (AID 1167); further: test concentration not given here", "settings": "higher = more signal"}, "[7]": {"test": "basal 3T3-L1 adipocyte mitochondrial potential changes, profiling panel, cell-based, JC-1 fluorescence, 3T3-L1 adipocytes, 24 h, 100 nL compound (AID 1168); further: test concentration not given here", "settings": "JC-1 mitochondrial fluorescence, higher = more signal, called active from +8 up or from −8 down"}, "[8]": {"test": "basal RPMI8226 mitochondrial membrane potential changes, profiling panel, cell-based, JC-1 fluorescence, 24 h, 100 nL compound (AID 1169); further: test concentration not given here", "settings": "RPMI8226 myeloma, JC-1 mitochondrial potential fluorescence, higher = more signal"}, "[9]": {"test": "basal MM1S mitochondrial membrane potential changes, profiling panel, cell-based, JC-1 fluorescence, 24 h, 100 nL compound (AID 1170); further: test concentration not given here", "settings": "higher = more signal"}, "[10]": {"test": "A549 lung cancer cell viability effects, profiling panel, resazurin fluorescence, 24 h, PK04 Diversity Set (AID 1171); further: test concentration not given here", "settings": "higher = more signal, called active from +8 up or from −8 down"}, "[11]": {"test": "HepG2 liver cancer cell viability effects, profiling panel, resazurin fluorescence, 24 h, PK04 Diversity Set (AID 1172); further: test concentration not given here", "settings": "higher = more signal"}, "[12]": {"test": "basal S. cerevisiae growth modulation, no modifier, primary screen, OD600, strain BY4716, 24 h, basal condition (AID 1173)", "settings": "OD600, 24 h, higher = more signal, called active from +8 up or from −8 down"}, "[13]": {"test": "MM1S myeloma cell viability, profiling panel, resazurin fluorescence, basal, 24 h, PK04 Diversity Set (AID 1174);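 further: MM1S multiple myeloma cell line; test concentration not given here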", "settings": "higher = more signal, called active from +8 up or from −8 down"}, "[14]": {"molecular_target": "Dihydroorotate dehydrogenase (quinone), mitochondrial (Plasmodium falciparum (isolate 3D7)) (UniProt Q08210)", "sequence (Q08210 whole entry, looked up)": "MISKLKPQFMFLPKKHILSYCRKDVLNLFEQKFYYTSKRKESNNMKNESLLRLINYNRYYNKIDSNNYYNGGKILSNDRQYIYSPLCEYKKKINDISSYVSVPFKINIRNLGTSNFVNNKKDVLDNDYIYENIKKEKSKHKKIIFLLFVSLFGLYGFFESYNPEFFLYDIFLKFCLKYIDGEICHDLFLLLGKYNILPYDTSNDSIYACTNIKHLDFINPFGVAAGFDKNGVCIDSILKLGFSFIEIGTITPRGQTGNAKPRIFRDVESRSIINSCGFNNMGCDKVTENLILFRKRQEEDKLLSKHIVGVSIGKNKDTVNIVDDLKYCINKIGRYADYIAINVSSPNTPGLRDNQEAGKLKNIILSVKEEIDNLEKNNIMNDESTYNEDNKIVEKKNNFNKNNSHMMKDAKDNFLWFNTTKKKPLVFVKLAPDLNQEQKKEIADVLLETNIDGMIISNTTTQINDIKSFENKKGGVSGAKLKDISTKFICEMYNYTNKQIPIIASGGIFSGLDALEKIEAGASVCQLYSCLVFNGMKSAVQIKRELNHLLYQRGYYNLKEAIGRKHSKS", "test": "PfDHODH enzyme inhibitors, primary screen, biochemical, C-terminal His tag, absorbance 600 nm (AID 1175);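 further: recombinant parasite enzyme with a five histidine tag at its C terminus; test concentration not given here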", "settings": "DCIP absorbance 600 nm, higher = more signal, called active from +8 up or from −8 down"}, "[15]": {"test": "P. aeruginosa biofilm formation inhibitors, primary screen, strain PAO1, LB-PBS medium, absorbance 600 nm (AID 1176); further: test concentration not given here", "settings": "P. aeruginosa PAO1 growth/biofilm, A600, 12 h; higher = more signal"}, "[16]": {"test": "S. cerevisiae RM11-1a growth modifiers, primary screen, strain RM11-1a, OD600, basal, 24 h (AID 1177);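 further: cultures grown under basal conditions with no added stressor; test concentration not given here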", "settings": "OD600, 24 h, higher = more signal, called active from +8 up or from −8 down"}, "[17]": {"test": "E. coli acrAB mutant growth effects, primary screen, E. coli filamentation inducers, strain DRC39, OD650, 24 h (AID 1178);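 further: growth measured as culture turbidity by optical density at 650 nm; test concentration not given here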", "settings": "higher = more signal, called active from +8 up or from −8 down"}, "[18]": {"test": "E. coli acrAB mutant growth effects, primary screen, E. coli filamentation inducers, strain DRC39, OD650, 48 h (AID 1179);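 further: screen aims at cell division blockers that make cells filament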", "settings": "E. coli DRC39 delta-acrAB growth, higher = more signal, called active from +8 up or from −8 down"}, "[19]": {"test": "RPMI8226 myeloma cell viability, profiling panel, resazurin fluorescence, basal, 24 h, PK04 Diversity Set (AID 1180);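 further: RPMI8826 multiple myeloma cell line at 5000 cells per well; test concentration not given here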", "settings": "higher = more signal"}, "[20]": {"molecular_target": "E3 ubiquitin-protein ligase XIAP (Homo sapiens) (UniProt P98170)", "sequence (P98170 whole entry, looked up)": "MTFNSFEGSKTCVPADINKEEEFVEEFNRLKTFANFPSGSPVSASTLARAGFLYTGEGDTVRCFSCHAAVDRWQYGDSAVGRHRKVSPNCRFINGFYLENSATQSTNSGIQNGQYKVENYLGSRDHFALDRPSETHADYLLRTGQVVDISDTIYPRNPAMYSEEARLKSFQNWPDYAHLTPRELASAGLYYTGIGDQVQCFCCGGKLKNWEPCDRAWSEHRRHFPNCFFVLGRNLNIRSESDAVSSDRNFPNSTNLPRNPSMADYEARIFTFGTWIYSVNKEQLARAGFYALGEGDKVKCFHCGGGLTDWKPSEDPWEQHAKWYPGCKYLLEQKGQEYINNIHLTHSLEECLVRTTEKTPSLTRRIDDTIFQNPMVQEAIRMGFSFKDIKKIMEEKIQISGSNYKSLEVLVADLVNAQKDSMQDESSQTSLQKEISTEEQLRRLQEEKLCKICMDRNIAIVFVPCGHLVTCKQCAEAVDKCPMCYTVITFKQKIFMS", "test": "XIAP binders, primary screen, biophysical, small-molecule microarray, fluorescence 635 nm (AID 1181);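 further: score merges 667 nm emission and signal to noise over triplicate slides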", "settings": "small-molecule microarray binding, higher = more signal"}}, "note": "Calls of active or inactive are those of the source. Unless noted, how the calls were made is not given here."}
{"smiles": "CCN1C(=O)[C@H]2[C@H]3[C@H](O)[C@H](O)CC(=O)[C@@H]3CC[C@H]2C1=O", "values": [{"measurement": "z-score", "setting": "[1]", "result": 0.111}, {"measurement": "z-score", "setting": "[2]", "result": 0.0891}, {"measurement": "z-score", "setting": "[3]", "result": 0.0082}, {"measurement": "z-score", "setting": "[4]", "result": -0.681}, {"measurement": "z-score", "setting": "[5]", "result": 0.177}, {"measurement": "z-score", "setting": "[6]", "result": 0.231}, {"measurement": "z-score", "setting": "[7]", "result": "0.55 (inactive)"}, {"measurement": "z-score", "setting": "[8]", "result": -0.0467}, {"measurement": "z-score", "setting": "[9]", "result": -0.22}, {"measurement": "z-score", "setting": "[10]", "result": "-0.561 (inactive)"}, {"measurement": "z-score", "setting": "[11]", "result": -0.309}, {"measurement": "z-score", "setting": "[12]", "result": "-0.553 (inactive)"}, {"measurement": "z-score", "setting": "[13]", "result": "-0.399 (inactive)"}, {"measurement": "composite z-score", "setting": "[14]", "result": "-0.308 (inactive)"}, {"measurement": "z-score", "setting": "[15]", "result": "-0.72 (inactive)"}, {"measurement": "z-score", "setting": "[16]", "result": "-0.162 (inactive)"}, {"measurement": "z-score", "setting": "[17]", "result": "-0.307 (inactive)"}, {"measurement": "z-score", "setting": "[18]", "result": "-0.164 (inactive)"}, {"measurement": "z-score", "setting": "[19]", "result": -0.752}, {"measurement": "composite z-score", "setting": "[20]", "result": 0.112}]}
{"smiles": "COC(=O)CC=C[C@@H](C)[C@@H](C=NOC[C@@H](O)[C@H]1O[C@@H]2OC(C)(C)O[C@@H]2[C@H]1O)NS(=O)(=O)c1ccc(C)cc1", "values": [{"measurement": "z-score", "setting": "[1]", "result": -0.234}, {"measurement": "z-score", "setting": "[2]", "result": 0.531}, {"measurement": "z-score", "setting": "[3]", "result": 0.104}, {"measurement": "z-score", "setting": "[4]", "result": -1.57}, {"measurement": "z-score", "setting": "[5]", "result": -0.34}, {"measurement": "z-score", "setting": "[6]", "result": 0.153}, {"measurement": "z-score", "setting": "[7]", "result": "0.158 (inactive)"}, {"measurement": "z-score", "setting": "[8]", "result": -0.15}, {"measurement": "z-score", "setting": "[9]", "result": -0.488}, {"measurement": "z-score", "setting": "[10]", "result": "-0.854 (inactive)"}, {"measurement": "z-score", "setting": "[11]", "result": -0.687}, {"measurement": "z-score", "setting": "[12]", "result": "0.185 (inactive)"}, {"measurement": "z-score", "setting": "[13]", "result": "-0.502 (inactive)"}, {"measurement": "composite z-score", "setting": "[14]", "result": "-0.241 (inactive)"}, {"measurement": "z-score", "setting": "[15]", "result": "0.453 (inactive)"}, {"measurement": "z-score", "setting": "[16]", "result": "0.0095 (inactive)"}, {"measurement": "z-score", "setting": "[17]", "result": "-0.336 (inactive)"}, {"measurement": "z-score", "setting": "[18]", "result": "0.447 (inactive)"}, {"measurement": "z-score", "setting": "[19]", "result": -0.609}, {"measurement": "composite z-score", "setting": "[20]", "result": -0.0445}]}
{"smiles": "CO[C@H]1COC(=O)[C@@H](C)COC(=O)[C@@H](OCc2ccccc2)C=C[C@@H]1C", "values": [{"measurement": "z-score", "setting": "[1]", "result": -0.162}, {"measurement": "z-score", "setting": "[2]", "result": -0.197}, {"measurement": "z-score", "setting": "[3]", "result": 0.373}, {"measurement": "z-score", "setting": "[4]", "result": -0.112}, {"measurement": "z-score", "setting": "[5]", "result": 0.473}, {"measurement": "z-score", "setting": "[6]", "result": 0.485}, {"measurement": "z-score", "setting": "[7]", "result": "0.531 (inactive)"}, {"measurement": "z-score", "setting": "[8]", "result": 0.458}, {"measurement": "z-score", "setting": "[9]", "result": 0.0911}, {"measurement": "z-score", "setting": "[10]", "result": "0.39 (inactive)"}, {"measurement": "z-score", "setting": "[11]", "result": 0.409}, {"measurement": "z-score", "setting": "[12]", "result": "-0.471 (inactive)"}, {"measurement": "z-score", "setting": "[13]", "result": "0.687 (inactive)"}, {"measurement": "composite z-score", "setting": "[14]", "result": "0.976 (inactive)"}, {"measurement": "z-score", "setting": "[15]", "result": "-0.601 (inactive)"}, {"measurement": "z-score", "setting": "[16]", "result": "1.14 (inactive)"}, {"measurement": "z-score", "setting": "[17]", "result": "0.334 (inactive)"}, {"measurement": "z-score", "setting": "[18]", "result": "-0.183 (inactive)"}, {"measurement": "z-score", "setting": "[19]", "result": 0.681}, {"measurement": "composite z-score", "setting": "[20]", "result": 0.131}]}
{"smiles": "C#CCCCON=C1C[C@@H](O)[C@@H](O)[C@@H]2[C@@H]3C(=O)N(c4ccc(F)cc4F)C(=O)[C@@H]3CC[C@H]12", "values": [{"measurement": "z-score", "setting": "[1]", "result": 1.14}, {"measurement": "z-score", "setting": "[2]", "result": -0.0377}, {"measurement": "z-score", "setting": "[3]", "result": -0.123}, {"measurement": "z-score", "setting": "[4]", "result": 0.324}, {"measurement": "z-score", "setting": "[5]", "result": 0.116}, {"measurement": "z-score", "setting": "[6]", "result": 0.769}, {"measurement": "z-score", "setting": "[7]", "result": "-0.229 (inactive)"}, {"measurement": "z-score", "setting": "[8]", "result": -0.0797}, {"measurement": "z-score", "setting": "[9]", "result": -1.25}, {"measurement": "z-score", "setting": "[10]", "result": "0.705 (inactive)"}, {"measurement": "z-score", "setting": "[11]", "result": 0.63}, {"measurement": "z-score", "setting": "[12]", "result": "-0.98 (inactive)"}, {"measurement": "z-score", "setting": "[13]", "result": "0.475 (inactive)"}, {"measurement": "composite z-score", "setting": "[14]", "result": "-0.31 (inactive)"}, {"measurement": "z-score", "setting": "[15]", "result": "0.577 (inactive)"}, {"measurement": "z-score", "setting": "[16]", "result": "-1.67 (inactive)"}, {"measurement": "z-score", "setting": "[17]", "result": "0.335 (inactive)"}, {"measurement": "z-score", "setting": "[18]", "result": "0.537 (inactive)"}, {"measurement": "z-score", "setting": "[19]", "result": 0.817}, {"measurement": "composite z-score", "setting": "[20]", "result": 0.199}]}
